# From PubChem BioAssay (NCI)
# The panel holds about 83,000 compounds, 20% with a hit somewhere; the sample as a whole holds those more often.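 For each line, cells grew in 96-well plates with the test compound present at a single concentration for 48 hours.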 Unmarked numbers belong to inactive results. Active and inactive are the calls of the source. Rule for the calls: active = growth percent below 10; inactive = the rest.
# Assays:
# Assay in all cases: NCI-60 one-dose screen, 48 h (100 = growth as untreated, 0 = no growth, -100 = all killed)
# Details in all cases: 10 µM unless noted
# NCI-H23 lung = tested on: NCI-H23 lung
# NCI-H226 lung = tested on: NCI-H226 lung
# NCI-H322M lung = tested on: NCI-H322M lung
# HOP-62 NSCLC = tested on: HOP-62 NSCLC
# NCI-H460 lung = tested on: NCI-H460 lung
# NCI-H522 lung = tested on: NCI-H522 lung
# A549/ATCC NSCLC = tested on: A549/ATCC NSCLC
# 786-0 renal = tested on: 786-0 renal
# COLO 205 colon = tested on: COLO 205 colon
# DU-145 prostate = tested on: DU-145 prostate
# K-562 leukemia = tested on: K-562 leukemia
# MALME-3M melanoma = tested on: MALME-3M melanoma
# MDA-MB-231 breast = tested on: MDA-MB-231 breast
# RXF 393 renal = tested on: RXF 393 renal
# SF-268 CNS = tested on: SF-268 CNS
# SF-295 CNS = tested on: SF-295 CNS
# SF-539 CNS = tested on: SF-539 CNS
# UACC-257 melanoma = tested on: UACC-257 melanoma
# M14 melanoma = tested on: M14 melanoma
SMILES,growth (NCI-H23 lung),growth (NCI-H226 lung),growth (NCI-H322M lung),growth (HOP-62 NSCLC),growth (NCI-H460 lung),growth (NCI-H522 lung),growth (A549/ATCC NSCLC),growth (786-0 renal),growth (COLO 205 colon),growth (DU-145 prostate),growth (K-562 leukemia),growth (MALME-3M melanoma),growth (MDA-MB-231 breast),growth (RXF 393 renal),growth (SF-268 CNS),growth (SF-295 CNS),growth (SF-539 CNS),growth (UACC-257 melanoma),growth (M14 melanoma)
O=C(O)c1ccccc1Oc1cc(-c2ccco2)nc(OCCN2CCOCC2)n1,106%,97%,94.6%,99.9%,116%,92.1%,106%,96.5%,103%,113%,107%,98.3%,98.8%,115%,114%,102%,108%,108%,99.1%
FC(F)(F)c1nn[nH]n1,96.6%,94.8%,111%,125%,117%,102%,94.1%,107%,122%,99.5%,113%,100%,116%,104%,94.5%,106%,106%,110%,112%
CCC1=CC2CN(C1)Cc1c([nH]c3ccccc13)[C@@](C(=O)OC)(c1cc3c(cc1OC)N(C)[C@H]1[C@@](O)(C(=O)OC)[C@H](OC(C)=O)[C@]4(CC)C=CCN5CC[C@]31[C@@H]54)C2 (some centres not stated),3.64% (active),-1.33% (active),70%,19.8%,3.4% (active),-4.74% (active),11%,-8.81% (active),-75% (active),-30.1% (active),17%,44.5%,30.3%,47.1%,17.4%,15.4%,6.49% (active),59.1%,-36.8% (active)
CCOc1cc(/C=N\NC(=O)C[N+](C)(C)C)ccc1O,104%,97.5%,123%,115%,114%,104%,105%,113%,119%,116%,73.4%,115%,127%,120%,109%,111%,120%,112%,118%
CCn1c(Cc2ccccc2Nc2c(Cl)cccc2Cl)nnc1SCC(=O)Nc1cccc(OC)c1,85%,83.3%,79.4%,94.2%,84.8%,42.6%,66.1%,89.8%,96.4%,94%,62.6%,94.3%,61.6%,90%,82.1%,81.9%,105%,97.6%,76.4%
C=C1C(=O)O[C@H]2[C@H]1CC/C(COC(=O)NCc1c[nH]c3ccc(OC)cc13)=C\CC[C@@]1(C)O[C@@H]21,51.6%,27.9%,84.9%,49.2%,33.7%,-72.8% (active),29.6%,-59.2% (active),-69.2% (active),-10.4% (active),3.23% (active),-31% (active),-6.78% (active),-93.3% (active),45.2%,63.5%,-23.3% (active),-16.3% (active),-48% (active)
OC(COCc1ccccc1)COCc1ccccc1,110%,106%,112%,106%,112%,100%,99.9%,108%,110%,122%,99.3%,105%,108%,119%,115%,108%,110%,97.9%,103%
Cc1cc(N)cc(C)c1-c1c(Br)cc(N)cc1Br,50.9%,69.2%,18.8%,25.1%,17.4%,-9.5% (active),25.2%,26.7%,11.9%,28.6%,8.58% (active),14%,42.6%,-22.9% (active),41.4%,-14% (active),15.3%,62%,10.8%
